Assay results published in PubChem BioAssay AID1159580 (chemical genetic matrix, 2015).
“And” between values parts separate entries of the source, which are not always exact repeats. Equal entries are not always repeated. The whole screen tested about 5,500 compounds, of which about 2,000 (36%) were called active. Inconclusive results (about 18%) are left out. No stated cut-off is given here; in the data, active means normalized growth mostly below about 0.91 (no sharp cut-off); inconclusive means no clear call, values can overlap the other calls; inactive means mostly above about 0.92. The list shows a part of the results.

Assay: chemical genetic growth profiling, strain panel (AID 1159580);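 further: tested at 20 µM; growth read once vehicle control cultures reached saturation at 30 °C; 1 = growth at the plate median or of vehicle wells; lower values mean less growth of the strain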
Conditions: S. cerevisiae deletion strains, growth OD

Measured: normalized growth

C[C@@H](CO)NC(=O)C1C=C2c3cccc4[nH]cc(c34)C[C@H]2N(C)C1 (stereo partly specified)
inactive: locus YAL013W, strain DEP1, active compounds read low 1.02 | locus YAL021C, strain ccr4, active compounds read low 1.01 | locus YAL026C, strain drs2, active compounds read low 0.989 | locus YAL030W, strain snc1, active compounds read low 1.03 | locus YBL061C, strain skt5, active compounds read low 1.02 | locus YBR009C, strain hhf1, active compounds read low 0.979 | locus YBR021W, strain FUR4, active compounds read low 0.963 | locus YBR023C, strain chs3, active compounds read low 1.01 | locus YBR171W, strain sec66, active compounds read low 1.02 | locus YBR229C, strain ROT2, active compounds read low 0.997 | locus YBR231C, strain swc5, active compounds read low 1.02 | locus YBR279W, strain paf1, active compounds read low 1 | locus YCL011C, strain gbp2, active compounds read low 0.991 | locus YCL016C, strain dcc1, active compounds read low 0.955 | locus YCL029C, strain bik1, active compounds read low 0.986 | locus YCL069W, strain vba3, active compounds read low 1.01 | locus YCR088W, strain abp1, active compounds read low 1.01 | locus YDL005C, strain med2, active compounds read low 1.02 | locus YDL035C, strain GPR1, active compounds read low 1.03 | locus YDL040C, strain nat1, active compounds read low 1.01 | locus YDL074C, strain BRE1, active compounds read low 1.08 | locus YDL101C, strain DUN1, active compounds read low 0.996 | locus YDL134C, strain PPH21, active compounds read low 0.995 | locus YDL185W, strain tfp1, active compounds read low 0.983 | locus YDL192W, strain arf1, active compounds read low 0.994 | locus YDR001C, strain nth1, active compounds read low 1 | locus YDR069C, strain doa4, active compounds read low 1.04 | locus YDR101C, strain arx1, active compounds read low 0.997 | locus YDR137W, strain rgp1, active compounds read low 0.984 | locus YDR150W, strain NUM1, active compounds read low 0.987 | locus YDR159W, strain sac3, active compounds read low 0.937 | locus YDR162C, strain NBP2, active compounds read low 1.02 | locus YDR195W, strain ref2 1.01 | locus YDR297W, strain sur2, active compounds read low 1.03 | locus YDR318W, strain mcm21, active compounds read low 0.994 | locus YDR334W, strain swr1, active compounds read low 1 | locus YDR335W, strain msn5, active compounds read low 1.01 | locus YDR388W, active compounds read low 0.998 | locus YDR392W, strain spt3, active compounds read low 0.942 | locus YDR502C, strain sam2, active compounds read low 0.996 | locus YEL003W, strain gim4, active compounds read low 1.03 | locus YEL037C, strain rad23, active compounds read low 1.01 | locus YEL061C, strain CIN8 (second series), active compounds read low 1 | locus YEL061C, strain CIN8, active compounds read low 1.01 | locus YER015W, strain faa2, active compounds read low 1.01 | locus YER016W, strain bim1, active compounds read low 0.994 | locus YER110C, active compounds read low 0.99 | locus YER111C, strain swi4, active compounds read low 1 | locus YER155C, strain BEM2 (second series), active compounds read low 1.08 | locus YER155C, strain BEM2, active compounds read low 1 | locus YER167W, strain BCK2, active compounds read low 0.99 | locus YFR010W, strain ubp6, active compounds read low 1.01 | locus YGL078C, strain dbp3, active compounds read low 0.995 | locus YGL086W, strain mad1, active compounds read low 0.987 | locus YGL167C, strain pmr1, active compounds read low 1.03 | locus YGL173C, strain kem1, active compounds read low 1.04 | locus YGL227W, strain vid30, active compounds read low 1.01 | locus YGL240W, strain doc1, active compounds read low 1.04 | locus YGL248W, strain PDE1, active compounds read low 0.993 | locus YGL253W, strain hxk2, active compounds read low 0.985 | locus YGR078C, strain PAC10, active compounds read low 1.03 | locus YGR135W, strain pre9, active compounds read low 1.01 | locus YGR229C, strain SMI1, active compounds read low 1.06 | locus YGR252W, strain gcn5, active compounds read low 0.977 | locus YHR013C, strain ard1, active compounds read low 1 | locus YHR027C, strain rpn1, active compounds read low 1.01 | locus YHR030C, strain SLT2, active compounds read low 0.991 and 1.04 | locus YHR079C, strain IRE1 (second series), active compounds read low 0.991 | locus YHR079C, strain IRE1, active compounds read low 1.04 | locus YHR094C, strain hxt1, active compounds read low 0.991 | locus YHR129C, strain ARP1, active compounds read low 0.999 | locus YHR142W, strain chs7, active compounds read low 0.99 | locus YHR200W, strain rpn10, active compounds read low 0.988 | locus YIL066C, strain RNR3, active compounds read low 1 | locus YIL073C, strain SPO22, active compounds read low 0.949 | locus YIL125W, strain kgd1, active compounds read low 0.99 | locus YIR030C, strain dcg1, active compounds read low 0.994 | locus YJL092W, strain hpr5, active compounds read low 1.03 | locus YJL095W, strain BCK1 (second series), active compounds read low 1.03 | locus YJL095W, strain BCK1, active compounds read low 1.05 and 1.04 | locus YJL115W, strain asf1, active compounds read low 1.01 | locus YJL129C, strain trk1, active compounds read low 1.02 | locus YJL134W, strain LCB3, active compounds read low 0.997 | locus YJL154C, strain vps35, active compounds read low 1.01 | locus YJL164C, strain tpk1, active compounds read low 0.989 | locus YJL166W, strain qcr8, active compounds read low 1.03 | locus YJL168C, strain set2, active compounds read low 0.998 | locus YJL187C, strain SWE1 (second series), active compounds read low 1 | locus YJL187C, strain SWE1, active compounds read low 1.02 | locus YJR043C, strain POL32, active compounds read low 0.995 | locus YJR066W, strain TOR1, active compounds read low 1.01
